Assay outcomes: PubChem, National Center for Advancing Translational Sciences (NCATS)
LASV entry inh – inhibitors of Lassa virus binding or cell entry | Potency, µM (highest dose often 37.9 µM), most hits filed as inhibitors | actives 1.2% (n = 300,000) | Lassa virus pseudotype entry inhibition, cell reporter | AID 540256; calls by dose curve; tested in HEK293 cells; note: nearly all actives have a fitted effect of over 50% in size
Vaccinia mCherry – inhibitors of vaccinia virus infection (mCherry reporter signal). Vaccinia virus mCherry reporter infection, fluorescence. Potency, µM (series often up to 36.5 µM), actives largely listed as inhibitors. actives 0.63% (n = 310,000). AID 720579; calls by dose curve; tested in A549 cells; note: nearly all actives have a fitted effect of over 35% in size
MARV entry inh – blocks Marburg virus binding to or entry into cells | Marburg virus pseudotyped entry inhibition, cell reporter | Potency, µM (titrated, usually from 37.8 µM), actives largely listed as inhibitors | actives 1.8% (n = 300,000); calls by dose curve; tested in HEK293 cells
Vaccinia Venus – vaccinia inhibition (Venus reporter). Vaccinia virus Venus reporter expression, fluorescence. Potency, µM (highest dose often 36.5 µM), usual class: inhibitors. actives 0.46% (n = 330,000); calls by dose curve; tested in A549 cells; note: nearly all actives have a fitted effect of over 30% in size
HCMV inh – blocks human cytomegalovirus replication | HFF cells, HCMV-luciferase reporter, 72 h; hits give low values | activity change, negative = inhibition, % at 57.5 µM | actives 4.5% (n = 410,000) | AID 1259415; in the data active = activity change below about -60%; inconclusive = no clear call, values can overlap the other calls; inactive = above about -39%
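Cell-based, HFFs, 1000 cells/well, 16 h 37C; cpds in DMSO + HCMV-luc, MOI 1 PFU/cell; 72 h 37C; OneGlo luminescence after 5 min RT; norm. to buffer vs Salinomycin 10uM.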
FMDV antiviral – blocks foot and mouth disease virus; actives 1.2% (n = 410,000); AID 1159524; FMDV antiviral cell-based qHTS; Potency, µM (top dose mostly 57.9 µM), most hits filed as inhibitors; calls by dose curve; tested in HEK293T cells; note: read-out not given here; nearly all actives have a fitted effect of over 45% in size
Hits are given with their value; . = inactive; ? = inconclusive; / = not tested or not shown; ! = not active in a repeat; [ ] = dose if it differs, or a comment. In the library only some 6.5% were active in any assay of this set; here they are far more common.

SMILES	LASV entry inh	Vaccinia mCherry	MARV entry inh	Vaccinia Venus	HCMV inh	FMDV antiviral
O=C(NCC(NS(=O)(=O)OCC(Cl)(Cl)Cl)c1ccccc1)C(F)(F)F (configuration not stated)	/	.	/	?	-74	.
COCc1cc(=O)[nH]c(/N=C(\N)Nc2ccc(C)cc2C)n1	?	.	.	.	?	.
CN(CCCn1cnc2c(OCc3ccccc3)ncnc21)CCc1ccccn1	/	.	/	.	.	.
CC(C)(C)N1CC(c2nc3ccccc3n2Cc2ccc(Cl)cc2)CC1=O (configuration not stated)	.	/	?	/	.	.
Cn1c(SCC(=O)N2CCN(c3ccccc3)CC2)nnc1-c1cc2ccccc2o1	.	/	?	/	-66	3.5µM
O=C(Nc1ccc2c(c1)CCC2)C1CCCN(c2ncccn2)C1 (configuration not stated)	.	/	?	/	.	.
O=C(O[C@H]1CC[C@@]23CCCN2C(=O)CCC[C@H]3[C@H]1Cc1ccccc1)N1CCCC1	/	/	/	/	.	/
CCN(C(=O)C1CCCN(S(=O)(=O)c2c(C)noc2/C=C/N(C)C)C1)c1cccc(C)c1 (configuration not stated)	.	.	?	.	.	.
COc1ccc(-n2c(-c3ccccc3)c[n+]3c2CCC3)cc1	?	.	?	.	-78	?
CCOc1ccc(CCN2C(=O)C(=O)N([C@@H](Cc3ccc(O)cc3)CN3CCC[C@H]3CN3C(=O)C(=O)NC[C@@H]3Cc3ccccc3)C[C@@H]2Cc2ccc(O)cc2)cc1	/	.	/	.	.	.
Cc1cccc(Nc2nnc(SCC(=O)NC(=O)Nc3ccc4c(c3)OCCO4)s2)c1	?	.	?	.	-96.0	.
OCCCNc1ncnc2scc(-c3ccc(Cl)cc3)c12	.	?	?	.	-80	?
COc1ccc(-c2[nH]ncc2Oc2ccccc2OC)c(O)c1	.	/	.	/	.	.
Cc1ccc(C(=O)N2CCc3cc(CNC(=O)c4ccccc4F)ccc32)cc1	.	.	/	.	.	.
COC(=O)C[N+](C)(C)CC#Cc1ccccc1	5.2µM	.	.	.	.	.
CO/S(=N\S(=O)(=O)c1ccc(Cl)cc1)c1ccc([N+](=O)[O-])cc1 (configuration not stated)	?	/	.	/	/	/
c1csc(-c2csc3ncnc(NCCCN4CCOCC4)c23)c1	.	/	?	/	-67	?
COc1ccc(/C=N/Nc2nc(C)cc(-c3ccccc3)n2)cc1OC	.	.	?	.	-86	.
CC1CCN(S(=O)(=O)c2cn(CC(=O)Nc3ccc(F)c(Cl)c3)c(=O)c3ccccc23)CC1	?	.	?	.	-63	.
COc1ccc2nc(NC(=O)CNS(=O)(=O)c3cccs3)sc2c1	.	.	.	.	.	/
CN(C)c1ccc(CNC(=O)Cc2ccc(NC(=O)N3CCCCc4ccccc43)cc2)cc1	?	.	/	.	.	.
CCN(CC)c1ccc2nc3ccccc3[n+](CC)c2c1	?	.	?	?	/	7.94µM
Cc1cccc(NC(=O)Cc2coc3ccc4ccccc4c23)n1	?	.	6.5µM	.	-70	.
Cc1ccc(C(=O)NC(=C(Cl)Cl)S(=O)(=O)c2ccc(C)cc2)cc1	?	?	?	?	-60	18µM
Cc1ccc(NC(=S)NC(C)CCc2ccccc2)cc1C (configuration not stated)	.	?	.	.	-71	.
SMILES	LASV entry inh	Vaccinia mCherry	MARV entry inh	Vaccinia Venus	HCMV inh	FMDV antiviral
CC1=CC[C@@H](COc2ccccc2)O[C@@]2(C1)C(=O)N(Cc1ccccc1C(F)(F)F)c1ccccc12	/	/	.	/	/	/
COc1cccc(C(=O)N(c2ccc(OC)cc2OC)C2C=CS(=O)(=O)C2)c1 (configuration not stated)	.	?	.	.	.	/
O=C(CSc1nc2ccccc2n1CCc1ccccc1)N1CCOCC1	.	.	.	.	-68	.
Cc1ccc(Cl)cc1NC(=O)C(NS(=O)(=O)c1cccs1)c1ccccc1 (configuration not stated)	?	.	?	.	-70.2	?
COc1ccc2oc(C)c(C(=O)c3ccccc3)c2c1	.	.	.	.	.	.
Cn1c(=O)n(Cc2ccc(Cl)cc2)c(=O)c2c1nc1n2CCN1Cc1ccco1	?	/	.	/	-86	?
O=C(Nc1ccc([N+](=O)[O-])cc1Cl)c1cc(Cl)ccc1O	1.3µM	?	1.12µM	?	-97.9	6.31µM!
COc1ccc(OC)c(NC(=O)Cn2c(=O)c3cccn3c3ccccc32)c1	?	.	/	.	.	.
CCN1CCN(C(=O)c2ccc(COc3cccc(Cl)c3)o2)CC1	?	.	.	.	-68.8	.
O=C(O)CC1(c2ccccc2)C(=O)c2ccccc2C1=O	.	/	.	/	.	.
Cc1cccc(-n2c(C)cc(C(=O)C(=O)Nc3ccccc3F)c2C)c1C	.	.	.	.	-67	.
